Consider 40 sequences from the OligoGym collection.
Note: reference of the scale not given here.

One test concerns the target APOA4. Kind of test: pooled miR-30 sensor sort-seq; sequence = guide strand. Particulars: shRNA.
Sequence AAGTAGTCCCACATCACCGTGG returned a sensor-assay potency score (higher = more potent) of -0.243.
Same read-out and setting: under TCCACGTTCTGGTCGATCTTGG stands -1.41; under TCTTTCTCCTTGAAGGTGCTGA, 0.0406; under TTCTCCTTGAAGGTGCTGAAGA, -1.33.
In turn, TTGGCCTTGAGCTCGTCGGCGT gave a sensor-assay potency score (higher = more potent) of -0.576.
Turning to TCTTCTGCAGGTCACCTGCGTA, the sensor-assay potency score (higher = more potent) is -1.37.

In another test the target is APOBEC1. The test is described as above. Particulars: shRNA.
For the sequence TTTTTGCCTGAGCTTCGCCAGA, the sensor-assay potency score (higher = more potent) was -1.38.
As to TAATCTGAATAGTTACTCCACT, the sensor-assay potency score (higher = more potent) is -0.77.
TGAAAATCTCTTTCTGACGTAA yielded a sensor-assay potency score (higher = more potent) of -0.0382.
On to TTAACTTCCACGTGATTGGTGG, for which the sensor-assay potency score (higher = more potent) was 0.311.
Still for that read-out and setting: under TTGCCGATTTTGTTGATCCATG stands -1.51; under AATTATGCAGTGCAGCTCCAGT, -0.901.
On to TTGAAATCTTTAAACAGGGTGG, for which the sensor-assay potency score (higher = more potent) was determined as 0.0773.
Still for that read-out and setting: under TTTTTATAAAATTAACTTCCAC stands -0.469.
Turning to TACAACATCATCCACAGAGGTG, the sensor-assay potency score (higher = more potent) is -0.853.
On the same count and under the same terms, as for TTAAACAGGGTGGAAGACTTAG, the figure is -0.633; as for ATAATCTGAATAGTTACTCCAC, 0.108.
Same read-out and setting: as for TTTTATAAAATTAACTTCCACG, the figure is -0.657; as for TAGAAGACGTCAAACTCCCAGG, -0.81.
The sequence TAGAATTATGCAGTGCAGCTCC came in with a sensor-assay potency score (higher = more potent) of 0.275.
Still for that read-out and setting: under TTGATTTCGTAGAGCAGACAGG stands -1.09; under TAGAGTCACACCAGGGTGCCGA, -0.942; under TTTAGTGGGTCATCATTGCTTG, -0.449.
As to TTTCGTAGAGCAGACAGGCCTC, the sensor-assay potency score (higher = more potent) is -0.178.
Turning to TAGTTGACAAAATTCCTCCAGC, the sensor-assay potency score (higher = more potent) is 0.113.
On the same count and under the same terms, under TAACAAGGTCCCTGAGACCTTG stands -0.747.
Still for that read-out and setting: under TATAAAATTAACTTCCACGTGA stands 0.0953; under TCCACTGTTAACAAGGTCCCTG, -0.838.
Consider TAAAATTAACTTCCACGTGATT, for which the sensor-assay potency score (higher = more potent) is -0.973.
Sequence TTTTGTTGATCCATGTGCCAAA returned a sensor-assay potency score (higher = more potent) of -1.26.

Another test has as its target APOBEC3A. The description is as above. The settings on record: shRNA.
As for TGTGGATCCATCAAGTGTCTGG, the sensor-assay potency score (higher = more potent) is -0.129.
In the case of TAAAAATCTACTTGATCGGGAG, the sensor-assay potency score (higher = more potent) is 0.575.
Sequence TTAAAAATCTACTTGATCGGGA showed a sensor-assay potency score (higher = more potent) of 0.68.
Still for that read-out and setting: as for TATTCTGAGAATATTGAGCATA, the figure is -1.17; as for AATCTTACTATTGTGTACTTGG, 0.0307.
As for TTAAATTCATCGTAGGTCATGA, the sensor-assay potency score (higher = more potent) is 0.00462.
The same measure, in the same setting: under TTCGTAGCACAGGTAGGTCTTA stands -0.473; under TTGATCGGGAGCATACTGCTTT, 0.642; under TGGTCCATCTTGACCGAGGTGC, -0.749.
In turn, TACATTGAAAATTATTCTGAGA had a sensor-assay potency score (higher = more potent) of -1.07.
